Experimental data from PubChem BioAssay (Tox21).
Records with an inconclusive call do not appear. Entries that show only a call come without a potency. Active and inactive are the calls of the source. Calls follow the shape of the dose curve; as a rule, active = well fitted inhibition curve with a large enough effect in the repeat runs; inconclusive = weak or mixed curves; inactive = flat fitted curve, though single readings scatter.

Target: Voltage-gated inwardly rectifying potassium channel KCNH2 (Homo sapiens) (UniProt Q12809)
Assay: Human Ether-a-go-go-Related Gene (hERG) channel small molecule antagonists: fluorescence cell-based qHTS assay (AID 1671200); also: nearly all actives have a fitted effect of over 50% in size
Details: hERG-U2OS cells, FluxOR thallium flux fluorescence; series mostly up to 76.8 µM
Description: National Center for Advancing Translational Sciences [NCATS]
U.S. Environmental Protection Agency [EPA]
National Institutes of Environmental Health Sciences [NIEHS]
National Toxicology Program [NTP]
U.S. Food and Drug Administration [FDA]
Mutations in the hERG channel cause Long QT (LQT) syndrome. LQT syndrome is a cardiac disorder which can cause ventricle arrhythmia and sudden death. Additionally, compounds which block the hERG channel can cause acquired LQT syndrome. Several FDA approved drugs have been removed from the market due to their hERG blocking activity. A cell-based hERG channel inhibition assay can be used to screen chemical compounds that inhibit hERG channel. This assay measures hERG channel activity using thallium ions as surrogate ions to measure potassium into the cells.
Tox21 Assay Protocol Summary:
hERG-U2OS cells were resuspended in culture medium and dispensed into 1536-well, black wall/clear-bottom plates at 1000cells/well/3uL using a Multidrop Combi dispenser (Thermo Fisher, Waltham, MA). After plates were incubated at 37 C overnight, 3 uL of Loading Buffer provided by FluxOR II Potassium Ion Channel Assay kit (Thermo, Carlsbad, CA) was added to each well. The assay plates were then incubated at room temperature in the dark for 1h. […] After the assay plates were incubated at room temperature for 10 min, 1 uL of Stimulus Buffer provided by FluxOR II Potassium Ion Channel Assay kit was added into each well and fluorescence intensity (480nm excitation/540nm emission) was continuously measured for 2 min at 1 second intervals using a Functional Drug Screening System (FDSS) 7000EX kinetic plate reader (Hamamatsu, Japan).
Potency is read from the fitted curve at half-maximal effect.

Voltage-gated inwardly rectifying potassium channel KCNH2 (Homo sapiens), sequence (Q12809 whole entry, looked up): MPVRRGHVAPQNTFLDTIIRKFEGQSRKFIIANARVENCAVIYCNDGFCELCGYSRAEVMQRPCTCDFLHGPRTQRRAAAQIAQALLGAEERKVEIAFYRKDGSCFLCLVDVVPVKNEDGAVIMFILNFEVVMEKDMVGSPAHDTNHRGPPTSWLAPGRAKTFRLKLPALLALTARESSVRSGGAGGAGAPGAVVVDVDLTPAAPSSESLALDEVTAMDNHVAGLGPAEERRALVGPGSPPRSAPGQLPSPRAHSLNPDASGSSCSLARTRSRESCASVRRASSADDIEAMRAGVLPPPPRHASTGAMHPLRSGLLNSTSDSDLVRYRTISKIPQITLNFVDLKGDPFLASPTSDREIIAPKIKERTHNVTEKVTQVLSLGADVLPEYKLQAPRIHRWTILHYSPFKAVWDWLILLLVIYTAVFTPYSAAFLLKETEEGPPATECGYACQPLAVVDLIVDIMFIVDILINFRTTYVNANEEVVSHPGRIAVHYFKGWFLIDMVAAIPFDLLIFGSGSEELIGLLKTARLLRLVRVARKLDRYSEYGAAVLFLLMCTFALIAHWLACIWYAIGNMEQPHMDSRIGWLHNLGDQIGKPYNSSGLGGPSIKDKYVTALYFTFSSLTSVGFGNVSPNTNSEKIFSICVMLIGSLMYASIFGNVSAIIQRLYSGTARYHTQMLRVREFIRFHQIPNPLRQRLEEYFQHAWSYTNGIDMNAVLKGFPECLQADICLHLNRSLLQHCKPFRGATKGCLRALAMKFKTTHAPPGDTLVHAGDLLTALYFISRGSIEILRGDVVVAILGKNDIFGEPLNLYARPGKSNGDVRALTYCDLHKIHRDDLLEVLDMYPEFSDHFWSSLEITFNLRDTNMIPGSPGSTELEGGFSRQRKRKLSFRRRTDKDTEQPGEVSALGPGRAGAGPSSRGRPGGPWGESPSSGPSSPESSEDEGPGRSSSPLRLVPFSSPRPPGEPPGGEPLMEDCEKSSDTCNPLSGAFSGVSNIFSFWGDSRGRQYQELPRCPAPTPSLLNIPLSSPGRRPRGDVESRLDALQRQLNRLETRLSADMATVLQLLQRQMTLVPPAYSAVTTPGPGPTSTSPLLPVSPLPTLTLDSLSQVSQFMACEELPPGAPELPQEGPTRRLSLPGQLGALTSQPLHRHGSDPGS

Structure (SMILES) | Potency | activity change, negative = inhibition
CN(C)CCOC(c1ccccc1)c1ccc(Br)cc1 (stereo not given) | 3.38 µM (active) | 
CCOCC(O)COc1ccc(NC(=O)CC[S+](C)C)cc1 (stereo not given) | inactive | 
COCC(C)OC(C)=O (stereo not given) | inactive | 
COc1ccc2cccc(CCNC(C)=O)c2c1 | inactive | 
CC(=O)[O][Al][O]C(C)=O | inactive | 
C/C=C(/C(=C/C)c1ccc(OC(C)=O)cc1)c1ccc(OC(C)=O)cc1 | inactive | 
COc1ccc(C(=O)N2CCN(CC(=O)N3CCOCC3)CC2)cc1 | inactive | 
O=C(c1ccc(F)cc1)C1CCN(CCn2c(=S)[nH]c3ccccc3c2=O)CC1 | 0.601 µM (active) | 
CCOC(=O)Cc1cccc2ccccc12 | inactive | 
COC(=O)c1ccc(I)cc1S(=O)(=O)NC(=O)Nc1nc(C)nc(OC)n1 | inactive | 
O=C(OCCc1ccccc1)c1ccccc1 | inactive | 
C[C@@H]1C[C@H]2O[C@@]3(O[C@@H]2C(C)(C)O)[C@H](O)[C@@]2(C)[C@@H]4CC[C@H]5C(C)(C)[C@@H](O[C@@H]6OC[C@@H](O)[C@H](O)[C@H]6O)CC[C@@]56C[C@@]46CC[C@]2(C)[C@@H]13 | inactive | 
Nc1cccc([N+](=O)[O-])c1 | inactive | 
C/C=C/C=C/CO | inactive | 
CCCCCCOC(=O)NC(=N)c1ccc(NCc2nc3cc(C(=O)N(CCC(=O)OCC)c4ccccn4)ccc3n2C)cc1 | 0.601 µM (active) | 
CC(=O)c1ccc2c(c1)N(CCCN1CCC(CCO)CC1)c1ccccc1S2 | 3.01 µM (active) | 
CN1CCC(N(Cc2cccs2)c2ccccc2)CC1 | 2.68 µM (active) | 
C[Si](C)(CCCN)O[Si](C)(C)CCCN | inactive | 
Nc1ccc(S(=O)(=O)Nc2ccccc2)cc1 | inactive | 
c1ccc(C(O[C@H]2CCCN(CCc3ccc4c(c3)OCO4)C2)c2ccccc2)cc1 | 0.535 µM (active) | 

Structure (SMILES) | Potency | activity change, negative = inhibition
CC(CSC(=O)c1ccccc1)C(=O)N1C[C@@H](Sc2ccccc2)C[C@H]1C(=O)O (stereo not given in full) |  | 3.26% [at 15.8 µM] (inactive)
O=C1OC(=O)C2C3C=CC(C3)C12 (stereo not given) | inactive | 
NC(N)=NCCC[C@H](N)C(=O)O |  | 5.88% [at 6.97 µM] (inactive)
O=C(O)c1ccco1 | inactive | 
Cc1[nH]c(C)c(Cl)c(=O)c1Cl |  | -0.502% [at 15.8 µM] (inactive)
O=C1OC(CN2CCOCC2)CN1/N=C/c1ccc([N+](=O)[O-])o1 (stereo not given) | inactive | 
CCCCNc1ccc(C(=O)OCCOCCOCCOCCOCCOCCOCCOCCOCCOC)cc1 | inactive | 
CCCCCC[C@@H](O)C/C=C\CCCCCCCC(=O)OC | inactive | 
CN(C)CCN(Cc1ccccc1)c1ccccn1 | 9.52 µM (active) | 
CCOC(=O)NCCOc1ccc(Oc2ccccc2)cc1 | 43.6 µM (active) | 
CC(C)(C)Cl | inactive | 
CCCCCCCCCCO[C@@H]1O[C@H](CO)[C@@H](O)[C@H](O)[C@H]1O | inactive | 
CCCCCCCCCCCCCCCCOS(=O)(=O)O | inactive | 
Cc1c(N)cccc1[N+](=O)[O-] | inactive | 
CCCC(=O)Nc1ccc(O)c(C(C)=O)c1 | inactive | 
C#CCN(C)CCCOc1ccc(Cl)cc1Cl | 8.49 µM (active) | 
O=C(CS)Nc1ccccc1 | inactive | 
CC[N+](C)(CC)CCOC(=O)C(O)(c1ccccc1)C1CCCCC1 (stereo not given) | inactive | 
CN(C)CCN(Cc1ccsc1)c1ccccn1 | inactive | 
CCC(CC)Nc1ccc(C)c(C)c1 | inactive | 
